Experimental data: PubChem BioAssay AID602270 (The Scripps Research Institute Molecular Screening Center, 2012)
The list shows a part of the results. Activity calls are given as the source filed them. Rule as the data show it: active = activation above about 4%; inactive = the rest.

test system: Methionine sulfoxide reductase A (Bos taurus); test: methionine sulfoxide reductase A activation – biochemical, absorbance, bovine, HTS, confirmation (AID 602270); conditions: purified bovine MsrA, absorbance read-out; at 10.6 µM; active compounds read high;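 also: enzyme coupled to thioredoxin and thioredoxin reductase with NADPH; 0% = vehicle wells and 100% = reference activator wells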

activation, active:
O=C(OCC(=O)N1CCN(c2ccccc2)CC1)c1ccc([N+](=O)[O-])s1 3.98%

activation, inactive:
O=C(O)Cc1ccc(NC(=O)C2CCCCC2C(=O)O)cc1 (centres undefined) -1.24%
C=CCn1c(SCC(=O)c2c(N)n(C)c(=O)n(C)c2=O)nc2sc(CC)cc2c1=O -2.75%
O=C(O)C1CCCCC1C(=O)Nc1ccc(Cl)cc1 (centres undefined) -0.71%
O=C(O)c1ccccc1NC(=O)c1ccccc1-c1ccccc1C(=O)O -3.02%
O=C(O)c1ccccc1-c1ccccc1C(=O)Nc1cccc2ccccc12 -1.68%
CCOc1cccc(-n2nnnc2-c2ccc(OC)cc2)c1 -1.06%
O=C(NCc1ccccc1)C1c2ccccc2OCC(=O)N1C1CC1 (centres undefined) 1.81%
COc1ccc([C@H]2CC(=O)C=C(/C=C/c3ccccc3)C2)cc1 -2.68%
CC(=O)NC(Cc1c[nH]c2ccccc12)C(=O)O (centres undefined) -0.4%
COc1ccc(Cl)cc1NS(=O)(=O)c1cccc(C(=O)NCC2CCCO2)c1 (centres undefined) 2.13%
O=c1c2cc(Br)ccc2nc(-c2cccc(Cl)c2)n1O -1.14%
COc1cc(OC)c(C(=O)NCc2ccc3c(c2)OCO3)cc1OC 2.87%
CCCCNC(=O)OC(C)CNC(=O)OC (centres undefined) -2.15%
COc1ccc(C(=O)COC(=O)c2ccc([N+](=O)[O-])s2)cc1OC 2.35%
O=C(CSc1n[nH]c(-c2cccs2)n1)N1CCCCC1 -1.33%
COc1ccccc1-n1cn[nH]c1=S -0.06%
COc1ccc2nc(N3CCCC(O)C3)c(C#N)cc2c1 (centres undefined) -2.45%
O=C(O)/C=C/c1cn(Cc2ccccc2)nc1-c1cccs1 -1.62%
CCOc1ccc2[nH]c(=S)sc2c1 1.68%
O=C(CCN1CCN(c2ccccc2)CC1)NNC(=S)Nc1ccccc1 -0.61%
COc1ccc(C(CNC(=O)c2cc3c(s2)CCCC3)N2CCOCC2)cc1 (centres undefined) 0.61%
CC(C)(C)C(=O)CCN1C(=O)C2(OCCO2)c2ccccc21 -4.67%
CC1(C)S[C@@H]2[C@H](NC(=O)COc3ccccc3)C(=O)N2C1C(=O)OCc1ccccc1 (some centres undefined) 0.74%
